# From the OligoGym collection
# Biological target: CYP4A11
# Test: pooled miR-30 sensor sort-seq; sequence = guide strand
# Details: shRNA
# Also: reference of the scale not given here.
row,Sequence,sensor-assay potency score (higher = more potent)
1,TAGATGGTGTCATTCTGGTGAA,-0.837
2,TGTGCAGGTAGAGCTGAACTGC,-1.37
3,TTTGAGCAGCCACTGCCTGTGC,-0.428
4,AAAGGGTCAAACACCTCTGGGT,-0.324
5,TTTCTGAATCCGTTGTAGCTCC,-0.368
6,AACACAAGTCGTGCAATGGGGA,-1.18
7,TAGCTCCTGGTCCTGTTGGAGC,-1.31

# Biological target: CYP4A22
# Test: as above
# Details: shRNA
row,Sequence,sensor-assay potency score (higher = more potent)
1,TCCTTGTCTGACAAGATGCTCC,-1.35
2,AATAAGGACAGGCACTTGGGAA,-1.26
3,TAGCTCCTGGTCGTGTTGGAAC,-1.63
4,TGGTCGTGTTGGAACTCCTGGA,-0.8
5,AACACAAGTCGTGCCATGGGGA,-0.895
6,TGTCTGACAAGATGCTCCCATT,-1.67
7,TTGATCTTCTCCAGCTCCCCCT,-0.672
8,TTCTGTAGTTGAGCCTTCCTCA,0.294
9,TTGGTCTGTGTGCTGATGGGCC,-0.327
10,TGGCCCTCAAACATGAACGTGT,-0.767
11,TTAATGCACATGGTGGTGTAGG,-1.01
12,TTCCTGAATCCGTTGTAGCTCC,-0.657
13,TTTGGATTTCAACACAAGTCGT,-1.17
14,TATGCAGGTAGAGCTGAGCTGC,-1.03
15,TTTCAACACAAGTCGTGCCATG,-0.809
